PubChem BioAssay AID504845 (National Center for Advancing Translational Sciences (NCATS), 2011)
Values joined by “and” are separate entries in the source; they are usually repeats but may differ in a detail not shown here. Equal entries are not always repeated. Out of some 390,000 compounds screened, about 150 (0.038%) were called active. Not shown: some 3% with an inconclusive outcome. Calls come from the whole dose curve; as a rule, active = well fitted inhibition curve with a large enough effect; inconclusive = small, poorly fitted or top-dose-only effect; inactive = no such curve, though single readings can be large or run the other way. The entries come from a sample that favours actives as a whole. More than one record can exist for a structure, and the calls need not agree.

target: Regulator of G-protein signaling 4 (Homo sapiens) (UniProt P49798); experiment: Inhibitors of Regulator of G Protein Signaling (RGS) 4: qHTS; conditions: Transcreener GDP fluorescence polarization, RGS4-accelerated GTP hydrolysis; series mostly up to 114 µM; activity change, negative = inhibition: at the top concentration; note: nearly all actives have a fitted effect of over 75% in size
Sequence (P49798 whole entry, looked up, the tested form may be a part): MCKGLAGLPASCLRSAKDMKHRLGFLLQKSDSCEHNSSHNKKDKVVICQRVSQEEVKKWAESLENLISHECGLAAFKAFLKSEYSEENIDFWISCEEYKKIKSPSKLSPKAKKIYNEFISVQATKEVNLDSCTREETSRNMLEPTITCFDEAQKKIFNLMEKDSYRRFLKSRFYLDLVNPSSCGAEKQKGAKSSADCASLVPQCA
Description: G-protein-coupled receptors (GPCRs) are well-established targets for drug discovery and development. Members of the "regulator of G-protein signaling" (RGS)-protein superfamily have recently emerged as critical modulators of specific GPCR signaling pathways. […] Combining specific RGS domain inhibitors with existing GPCR agonists should potentiate cellular responses and could also increase the specificity of action of existing therapeutics. Small molecule modulators of RGS domain activity should also have clinical utility in inhibiting or potentiating the actions of endogenous GPCR agonists. In particular, the diversity of RGS proteins with highly localized and dynamically regulated distributions in the human brain makes this family of proteins attractive targets for pharmacotherapy of central nervous system (CNS) disorders such as Parkinson's disease, schizophrenia, and anxiety.
This assay was used to screen the NIH Molecular Libraries Small Molecule Repository (MLSMR) in order to identify a small molecule that inhibits RGS4.
NIH Chemical Genomics Center [NCGC]
NIH Molecular Libraries Probe Centers Network [MLPCN]
Assay Submitter (PI): David Siderovski, University of North Carolina Chapel Hill (School of Medicine)
Two microliters of 500nM (2x working concentration) is dispensed into black medium-binding solid-bottom Kalypsys plates. Then with the Kalypsys pintool 23nl of control and compounds are transferred; the control compound is […] CCG-4986 (working concentration). After a 10 minute incubation at room temperature 2ul of antibody is added with the Kalypsys dispenser; (-)RGS4/Transcreener GDP solution in columns 3 and 4 which consisted of 10nM (2x working concentration) Alexa633, 20uM GTP, and 20 ug/ml GDP antibody and (+)RGS4/Transcreener GDP solution in columns 1,2, and 5 to 48 which consists of 900nM RGS4 (2x working concentration), 10nM Alexa633, 20 ug/ml GDP antibody. The plate is centrifuged at 1000 RPM for 15 seconds to remove any possible bubbles and then incubated for 5 minutes at ambient room temperature. An initial fluorescent polarization read (620 nm/688 nm) is performed on the Envision before the plate is incubated for 90 minutes at 30 deg C at a relative humidity of 80%. The plate is once more centrifuged at 1000 RPM for 15 seconds and another Envision fluorescent polarization (620 nm/688 nm) read is carried out.
% is set by controls: 0 for no effect and ±100 for the full control effect; potency is the fitted concentration of half-maximal effect.

Compound	activity change, negative = inhibition	Potency
COc1ccc(OC)c(NC(=O)CSC2=Nc3ccccc3C3=NC(CC(=O)NCc4ccc(F)cc4)C(=O)N23)c1 (stereo not drawn)	5.73% (inactive)	–
COc1ccccc1N1CCN(C[C@@H]2CN3C(=O)N(C)c4ccccc4C3=N2)CC1	-600% [at 56.9 µM, above what the read-out allows, likely interference] (inactive)	–
CCN(CC)CCNC(=O)c1cc2c(=O)oc3ccc(C)cc3c2s1	-2.06% (inactive)	–
CCN(CC)/[N+]([O-])=N/Oc1cc(O/[N+]([O-])=N/N2CCCC2CO)c([N+](=O)[O-])cc1[N+](=O)[O-] (stereo not drawn)	-53.1% (inactive)	–
O=S(=O)(c1ccc2nc(N3CCN(c4cccc(Cl)c4)CC3)ccc2c1)N1CCCCC1	-18.5% (inactive)	–
COc1ccc(C2Nc3ccc(NC(=O)COC(C)=O)cc3C(=O)N2Cc2ccccc2)cc1COc1ccc(NC(C)=O)cc1 (stereo not drawn)	0.54% (inactive)	–
CC(C)CC(NS(=O)(=O)c1ccc2c(c1)oc(=O)n2C)C(=O)NCc1ccccc1Cl (stereo not drawn)	9.93% (inactive)	–
CSc1ccc(CCNC(=O)c2cc(C)nc3c2c(C)nn3-c2cccc(F)c2)cc1	-41% (inactive)	–
Cc1c(CCNC(=O)c2ccc(C(F)(F)F)cc2)sc2nc(-c3ccc(F)cc3)nn12	-4.84% (inactive)	–
CCNS(=O)(=O)c1ccc(NC(=O)CSc2nc(-c3ccco3)cc(C(F)(F)F)n2)cc1	1.04% (inactive)	–
Oc1ccc(Br)cc1C1C=C(c2ccc3c(c2)OCO3)NC(c2ccc(Cl)cc2)N1 (stereo not drawn)	-36% (inactive)	–
CCCCCCCCCCCC(=O)O	-7.58% (inactive)	–
CSc1ccccc1N1CCN(CCCCCC(=O)NC2CCCc3ccccc32)CC1 (stereo not drawn)	17.9% [at 56.9 µM] (inactive)	–
COc1cc(OC)cc(C(=O)Nc2c(C(=O)Nc3ccc(F)cc3)oc3ccccc23)c1	8% (inactive)	–
Cc1cc2oc(C(=O)N(Cc3ccc(Cl)cc3)Cc3ccco3)c(C)c2cc1Cl	30% (inactive)	–
Cc1ccc(/C(=C/CN2CCCC2)c2ccccn2)cc1	7.32% [at 56.9 µM] (inactive)	–
CCOc1ccccc1NC(=O)Cn1c(=O)n(-c2cccc(C)c2)c(=O)c2c1c1cc(OC)ccc1n2C	6.5% (inactive)	–
Cc1nc(SCC(=O)N2CCN(c3ccccc3)CC2)[nH]c(=O)c1C	19.3% (inactive)	–
COc1ccc(-c2ccc(C3C4C=CCCC4(C)C(=O)N3Cc3ccccc3)c(F)c2)cc1OC (stereo not drawn)	-8.45% (inactive)	–
Cn1c(C(=O)N2CCC(C(=O)N3CCN(c4ccccc4)CC3)CC2)cc2sccc21	8.86% (inactive)	–
COc1ccc(OC)c(NC(=O)CSC2=Nc3ccccc3C3=NC(CC(=O)NCCc4ccccc4)C(=O)N23)c1 (stereo not drawn)	16.3% (inactive)	–
COc1ccc(CNC(=O)Cn2nnc(-c3ccccc3F)n2)cc1	-28.6% (inactive)	–
Cc1ccccc1C(=O)N(Cc1ccc(N(C)C)cc1)CC1CCCO1 (stereo not drawn)	8.38% (inactive)	–
CCC(=O)N1CCc2cc(Br)cc(S(=O)(=O)CCC(=O)NCCc3ccc(OC)c(OC)c3)c21	-31.3% (inactive)	–
C/C=C1\C2C=C(C)CC1(N)c1ccc(=O)[nH]c1C2 (stereo not drawn)	320% [at 56.9 µM] (inactive)	–

Compound	activity change, negative = inhibition	Potency
Cc1cc(OCC(=O)Nc2ncn[nH]2)c(C)c(C)c1Br	-27.4% (inactive)	–
COc1ccc(-c2c(C)c3ccc(O)c(CN4CCCC4)c3oc2=O)cc1OC	-3.02% (inactive)	–
Cc1ccc(-n2c3nc(=O)[nH]c(=O)c-3cc3c(Cl)cccc32)cc1	-2.68% (inactive)	–
COc1ccc(CN(Cc2ccccc2)C(=O)c2ccc(O)cc2)cc1COc1ccc(NC(C)=O)cc1	17.2% (inactive)	–
O=C(Nc1cc(C(F)(F)F)ccc1Cl)c1ccc2c(c1)CCN2S(=O)(=O)c1ccccc1	0.535% (inactive)	–
COc1ccc(Cn2c(=O)[nH]c3cc(C(=O)N4CCN(C(=O)c5ccco5)CC4)ccc3c2=O)cc1	-26% (inactive)	–
O=C(c1cccc(Br)c1)N1CCN(Cc2cc(=O)n3nc(-c4ccccc4)sc3n2)CC1	3.64% (inactive)	–
COCCNS(=O)(=O)c1cc(-c2nn3c(C)nnc3c3ccccc23)ccc1C	-16.3% (inactive)	–
COc1cccc(CN2CCc3nc(SCC(=O)Nc4ccccc4)[nH]c(=O)c3C2)c1	33.7% (inactive)	–
COc1ccccc1C(=O)NCCn1cc(SCc2ccccc2Cl)c2ccccc21	7.87% (inactive)	–
Cc1ccc(N(C)C(=O)C2CCN(S(=O)(=O)c3ccc4c(c3)CCCN4C(=O)C3CCC3)CC2)cc1	-18.2% (inactive)	–
O=C(O)c1ccc2c(c1)N(Cc1ccc(F)cc1)C(=O)c1ccccc1S2=O (stereo not drawn)	11.3% (inactive)	–
COc1ccccc1CNC(=O)Cn1nc(C)c2nn(-c3ccc(Cl)cc3)c(C)c2c1=O	18.3% (inactive)	–
O=C(Nc1ccc2c(c1)OCO2)c1cc(-c2cccc(Cl)c2)on1	5% (inactive)	–
Oc1cc2c(cc1O)CN(C(=S)NCCc1ccc(Cl)cc1)CCC2	–	inactive and 16.8 µM (active)
O=C(CSc1nccn1-c1ccc(F)cc1)Nc1cccc2ccccc12	-5.41% (inactive)	–
COc1ccc(-n2c(SCC(N)=O)nc3c(oc4ccccc43)c2=O)cc1	-18.4% (inactive)	–
CC1CCCN(S(=O)(=O)c2ccc3[nH]c(=O)cc(C(=O)NCCc4ccc(Cl)cc4)c3c2)C1 (stereo not drawn)	-8.74% (inactive)	–
Cc1cccc(-n2c(SCC(N)=O)nc3c(oc4ccccc43)c2=O)c1	-0.746% (inactive)	–
CCc1ccc(NC(=O)CSc2nc3c([nH]c4ccccc43)c(=O)n2-c2cccc(OC)c2)cc1	0.52% (inactive)	–
O=C(NCC(c1ccc(Cl)cc1)N1CCOCC1)c1ccccc1F (stereo not drawn)	-11.4% (inactive)	–
CCN(C(=O)Cn1c(=O)nc(-c2ccccc2)c2cc(Cl)ccc21)c1cccc(C)c1	-11.5% (inactive)	–
CC(C)c1ccc2oc(-c3cc(NC(=O)c4cccs4)ccc3Cl)nc2c1	-15% (inactive)	–
CCc1cc2c(cc3c(=O)n(CC(=O)N4CCN(c5cc(Cl)ccc5C)CC4)nc(CC)n32)s1	10.4% (inactive)	–
O=C(CSCc1cnn(-c2ccccc2)c1-n1cccc1)NCc1ccccc1Br	-25% (inactive)	–

Compound	activity change, negative = inhibition	Potency
C=Cc1ccc(Cn2c(C(=O)O)c(CNC3CCCC3)c3ccc(C)cc32)cc1	8.65% (inactive)	–
CC(C)(C)c1ccc(C(=O)N2CCC(c3nc(-c4ccc(S(=O)(=O)N5CCCC5)cc4)no3)CC2)cc1	7.58% (inactive)	–
CCc1ccccc1NC(=O)N1CCC2(CC1)Oc1ccccc1C(=O)N2Cc1ccccc1F	13.5% (inactive)	–
O=C(NCCc1ccccc1)c1ccc2c(c1)N(Cc1ccc(F)cc1)C(=O)c1ccccc1S2(=O)=O	-0.894% (inactive)	–
CCS(=O)(=O)N(C)[C@@H]1c2cc(C#N)ccc2OC(C)(C)[C@H]1O	-117% [at 56.9 µM] (inactive)	–
C=CCCN(C(Cc1ccccc1)C(=O)OC)S(=O)(=O)c1cc(Br)ccc1Br (stereo not drawn)	-0.629% (inactive)	–
CCc1cc2c(cc3c(=O)n(CC(=O)NCc4cccc(Cl)c4)nc(CC)n32)s1	19.3% (inactive)	–
Cc1cccc(NC(=O)CSc2ncc(-c3ccccc3)[nH]2)c1C	12.9% (inactive)	–
CCN(CC)CCNC(=O)CN1N=C(c2ccc(OC)cc2)CCC1=O	-1.33% (inactive)	–
COCCNC(=O)c1cc(-c2cccc(Cl)c2)on1	-16% (inactive)	–
CC(C)S(=O)(=O)c1oc(-c2ccc(F)cc2)nc1S(=O)(=O)c1ccc(F)cc1	-17.3% (inactive)	–
Cc1cccc(C(=O)NCCc2nc3ccccc3n2Cc2ccccc2Cl)c1	-14.7% (inactive)	–
CCCCCCn1nnc2sc(-c3ccccc3)cc2c1=O	-27.4% (inactive)	–
Cc1ccc2nc(/C(C#N)=C/c3ccc(-c4ccc(C(=O)OC(C)C)cc4)o3)[nH]c2c1	2.62% (inactive)	–
COc1ccc(C)cc1NC(=O)CCc1c(C)nn(-c2ccc(N3CCOCC3)nn2)c1C	-16% (inactive)	–
Cc1ccc(C)c(N2CCN(C(=O)Cn3nc(C)c4sc5ccccc5c4c3=O)CC2)c1	-5.5% (inactive)	–
Cc1ccc(Cn2c(C)c3cnn(CC(=O)NCc4ccccc4)c(=O)c3c2C)cc1	-1.73% (inactive)	–
Cc1cccc(-c2cc(=O)c3cc(C)ccc3o2)c1	-644% [at 56.9 µM, above what the read-out allows, likely interference] (inactive)	–
O=S(=O)(NCC(c1ccccc1)N1CCc2ccccc21)c1ccccc1 (stereo not drawn)	-21.4% (inactive)	–
C#CCCCCCCCCCCCCCCCC(=O)O	-583% [at 56.9 µM, above what the read-out allows, likely interference] (inactive)	–
C#CCOc1ccc(C2CC(=O)Nc3c2c(C)nn3-c2nc(C)cc(C)n2)cc1 (stereo not drawn)	-13.7% (inactive)	–
COc1ccc(NC(=O)c2ccc3nc(C(C)C)oc3c2)cc1OC	-2.42% (inactive)	–
O=C(Nc1ccccc1)N[C@H]1C[C@H](C(=O)O)Nc2cc(Cl)cc(Cl)c21	-585% [at 56.9 µM, above what the read-out allows, likely interference] (inactive)	–
CN(C)c1cc2c(Nc3ccc4c(cnn4Cc4ccccc4)c3)ncnc2cn1	-0.133% [at 56.9 µM] (inactive)	–
Cc1cc(C)cc(NC(=O)c2cnc3sc(N4CCCC4)nn3c2=O)c1	-12.1% (inactive)	–

Compound	activity change, negative = inhibition	Potency
CCOc1ccc(NC(=O)CC2C(=O)N(c3cccc(OC)c3)C(=O)N2C2CCCCC2)cc1 (stereo not drawn)	33.4% (inactive)	–
COC(=O)CCc1ccccc1S(=O)(=O)N(CCC(=O)OC)Cc1ccccc1	-18.2% (inactive)	–
COc1ccc(CCCOC(Cn2ccnc2)c2ccc(OC)cc2)cc1 (stereo not drawn)	360% [at 56.9 µM] (inactive)	–
CCCN1CCC(=O)N(C(CSc2ccc(OC)cc2)Cc2ccccc2)CC1 (stereo not drawn)	-16.1% (inactive)	–
Cc1cccc(NC(=O)CN(c2ccc(C(C)C)cc2)S(=O)(=O)c2c(C)nn(C)c2C)c1C	5.91% (inactive)	–
Nc1ncnc2c1ncn2C1CC(O)C(CO)O1 (stereo not drawn)	-180% [at 56.9 µM] (inactive)	–
Cc1ccc(-n2ncc(C(=O)N(C)Cc3ccccc3)c2-n2cccc2)cc1	12.5% (inactive)	–
Cc1ccc(-c2onc(C)c2C)cc1S(=O)(=O)Nc1ccccn1	-2.85% (inactive)	–
CCn1cc(C(=O)NCCc2ccccc2)c(=O)c2cc(S(=O)(=O)N3CCCCCC3)ccc21	0.892% (inactive)	–
Cc1ccc(Nc2nnc(-c3ccc(C)c(S(=O)(=O)N4CCCCC4)c3)c3ccccc23)cc1	-9.78% (inactive)	–
COc1ccc(C2CC(O)(c3ccccc3)Oc3cc(C)cc(C)c32)cc1 (stereo not drawn)	-13.5% (inactive)	–
CCCNC(=O)C(CC)n1nc(CC)n2c(cc3oc(C)cc32)c1=O (stereo not drawn)	30% (inactive)	–
CC(C)NC[C@H](O)c1ccc2ccccc2c1	-510% [at 56.9 µM, above what the read-out allows, likely interference] (inactive)	–
Cc1ccc(SCC(CC(C)C)N2CCN(CCc3ccccc3)CCC2=O)cc1 (stereo not drawn)	22% (inactive)	–
O=C(NCc1ccccc1)c1cccc(NC(=O)N2CCSc3ncccc32)c1	16.8% (inactive)	–
Cc1nn(C(C)C(=O)Nc2ccc(C(C)C)cc2)c(=O)c2c1sc1ccccc12 (stereo not drawn)	-6.31% (inactive)	–
CCc1ccc(CN(Cc2ccco2)C(=O)c2ccccc2Cl)cc1	-1.34% (inactive)	–
Cc1ccc(-c2cn3c(n2)sc2cc(C(=O)NCCCc4ccccc4)ccc23)cc1	17.8% (inactive)	–
COc1ccc(OC)c(NC(=O)C2CCCN(S(=O)(=O)c3ccc4c(c3)CCCC(=O)N4)C2)c1 (stereo not drawn)	-0.356% (inactive)	–
CCCCC/C=C\CC1OC1CCCCCCCC(=O)O (stereo not drawn)	–	37.7 µM (active)
CC(C)Sc1oc(-c2cccs2)nc1S(=O)(=O)c1ccc(Cl)cc1	-16.4% (inactive)	–
Cc1c(-c2nc(-c3ccc4c(c3)OCO4)no2)nnn1-c1ccc(Br)cc1F	-24.4% (inactive)	–
CCOC(=O)c1c(C)[nH]c(CCC(=O)NCCCN2CCN(c3cccc(Cl)c3)CC2)c1C	-21.8% (inactive)	–
